Results reported in PubChem BioAssay (NCI).
Values joined by “and” are separate entries in the source; they are usually repeats but may differ in a detail not shown here. Equal entries are not always repeated. This is part of a sample that, as a whole, favours compounds with a hit. Of some 79,000 tested, about 15% had one in any assay. Active and inactive are the calls of the source. No stated cut-off is given here; in the data, active means growth inhibition above about 70%; inactive means the rest.

Experiments:
[1] = NCI Yeast Anticancer Drug Screen. Data for the rad50 strain (AID 155);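 further: 0% = growth of vehicle-only cultures of the same strain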; settings: S. cerevisiae rad50 strain growth inhibition, hits give high values; at 50.0 µM unless noted
How it was run: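 Compounds were tested on a yeast strain with an engineered DNA damage repair alteration; the reported value is growth inhibition normalised to vehicle treatment.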

[2] = NCI Yeast Anticancer Drug Screen. Data for the mec2-1 strain (AID 157); settings: S. cerevisiae mec2-1 strain, hits give high values; at 50.0 µM unless noted
How it was run: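 Readout is yeast growth inhibition, normalised to vehicle-treated controls, in the mec2-1 strain exposed to compound.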

[3] = NCI Yeast Anticancer Drug Screen. Data for the sgs1 mgt1 strain (AID 161);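 further: 0% = growth of cultures given vehicle only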; settings: S. cerevisiae sgs1 mgt1 strain, hits give high values; at 50.0 µM unless noted
How it was run: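 Percent growth inhibition was derived by comparing compound-exposed mutant yeast with vehicle-exposed cultures. The strain carries alterations in DNA damage repair.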

[4] = NCI Yeast Anticancer Drug Screen. Data for the cln2 rad14 strain (AID 165);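 further: 0% = growth equal to vehicle treated cultures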; settings: S. cerevisiae cln2 rad14 strain, hits give high values; at 50.0 µM unless noted
How it was run: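 Relative to vehicle controls, growth inhibition of compound-treated cln2 rad14 yeast was recorded.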

[5] = NCI Yeast Anticancer Drug Screen. Data for the bub3 strain (AID 167); settings: S. cerevisiae bub3 mutant strain, hits give high values; at 50.0 µM unless noted
How it was run: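 Growth of a checkpoint-deficient yeast mutant is measured after compound exposure. Values represent inhibition relative to vehicle.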

[6] = NCI Yeast Anticancer Drug Screen. Data for the mlh1 rad18 strain (AID 175); settings: S. cerevisiae mlh1 rad18 strain growth inhibition, hits give high values; at 50.0 µM unless noted
How it was run: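 Test agents were incubated with a yeast strain of defined genotype (DNA damage repair defect). Inhibition of growth was derived by comparison with vehicle-exposed cultures.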

Measured: growth inhibition

OCC12OCC(C=CC1O)O2 (stereo unspecified)
inactive: [1] -13.2% | [2] 17.1% | [3] -4.65% | [4] 1.2% | [5] -0.15% | [6] -8.5%

Nc1nc(-c2ccc(Cl)cc2)cc(-c2cc(-c3ccc(Cl)cc3)nc(N)n2)n1
inactive: [1] 6.7% | [2] -12.9% | [3] -8.15% | [4] -16% | [5] -11.2% | [6] 25.4%

CN(C)C(=S)S(=O)(=O)c1ccccc1
active: [2] 75.8% | [3] 81.2% | [5] 85.6% | [6] 91.2%
inactive: [1] 51.5% | [4] 25.2%

C=C(Br)CNC(=O)CCC(=O)NCC(=C)Br
inactive: [1] -27.5% | [2] -11.8% | [3] -3.35% | [4] -5.9% | [5] -21.4% | [6] -57.7%

O=I(=O)c1ccccc1
inactive: [1] 3.95% | [2] 9.7% | [3] 17.5% | [4] 26.6% | [5] 20.1% | [6] 17.9%

Oc1c(CN2CCOCC2)ccc(CN2CCOCC2)c1O
inactive: [1] 13.4% | [2] 17.3% | [3] -14.1% | [4] 4.55% | [5] 16.1% | [6] 35.5%

CC(C)CCOC(=O)C(O)c1ccccc1 (stereo unspecified)
inactive: [1] 15.6% | [2] 2.8% | [3] 0.4% | [4] -22.2% | [5] -25.7% | [6] 8.45%

CC(C)=CC(=O)CNC(N)=S
inactive: [1] 36.1% | [2] 17.9% | [3] 16.4% | [4] 10.7% | [5] 0.25% | [6] 23.9%

COc1ccc(OC)c2[nH]c(Sc3c([N+](=O)[O-])ncn3C)nc12
inactive: [1] -5.95% | [2] -13.9% | [3] -15.4% | [4] 8.55% | [5] -15.2% | [6] -7.7%

Cc1ccc(C(=O)CC(Sc2ccccc2N)c2c(Cl)cccc2Cl)c(C)c1 (stereo unspecified)
inactive: [1] -7.4% | [2] -26.4% | [3] 3.8% | [4] -4.5% | [5] -11.1% | [6] -16.5%

CC1(C)N=C(C(N)=O)c2ncn(Cc3ccccc3)c2N1
inactive: [1] -29% | [2] -32.6% | [3] -23.6% | [4] 18.4% | [5] -8.1% | [6] -6.9%

COC1=CC(=O)CC(C)C12Oc1c(Cl)c(OC)cc(OC)c1C2=O (stereo unspecified)
inactive: [1] 2% | [2] -14.5% | [3] 20% | [4] 13.4% | [5] 67.1% | [6] 17.9%

Cc1ccc2[nH]c3c(c2c1)C(=O)CCC3
inactive: [1] -7.6% | [2] -2.95% | [3] -12.3% | [4] -20.7% | [5] -17.9% | [6] -1.55%

CCCCCCCCN(CCCCCCCC)CC(O)c1cc(Cl)c(Cl)c(Cl)c1 (stereo unspecified)
inactive: [1] 24.1% | [2] 12.3% | [3] 47.4% | [4] 53.9% | [5] 18.6% | [6] 33%

CCOc1cccc(OCC)c1
inactive: [1] 23.1% | [2] 27.1% | [3] -7.4% | [4] -2.05% | [5] 1.4% | [6] 13.9%

CCOC(=O)/C(=C\c1ccccc1)c1ccccc1
inactive: [1] 7.15% | [2] 5.5% | [3] 9.65% | [4] 7.85% | [5] 27.1% | [6] -6.8%

CCC[N+](C)(C)CCC#N
inactive: [1] -4.55% | [2] 10.9% | [3] 4.2% | [4] -14% | [5] 17.1% | [6] 5.25%

O=c1ccn(C2OC(COC3CCCCO3)C(OC3CCCCO3)C2OC2CCCCO2)c(=O)n1-c1ccccc1 (stereo unspecified)
inactive: [1] 39.7% | [2] -4.8% | [3] 10.1% | [4] -1.4% | [5] -2.65% | [6] 5.25%

N=C1OCCN1/N=C/c1ccc([N+](=O)[O-])o1
inactive: [1] 33.4% | [2] -2.3% | [3] 66.8% | [4] -3.5% | [5] 20.6% | [6] 52.2%

C=C1CC2(OC1=O)c1ccccc1C=Cc1ccccc12
inactive: [1] 26.8% | [2] 13.4% | [3] 55.1% | [4] 48.8% | [5] 47.5% | [6] 50.4%

Cc1nnsc1C(=O)NCc1c(F)cccc1Cl
inactive: [1] 6.65% | [2] 15.6% | [3] 11% | [4] 25.4% | [5] 37.3% | [6] 28.8%

O=C(O)C(Nc1ccc(Cl)cc1)c1ccccc1 (stereo unspecified)
inactive: [1] 1.7% | [2] 3.25% | [3] 18.9% | [4] 6.5% | [5] 8.1% | [6] -22.6%

CC(C)NCC(O)c1ccc(O)c(O)c1 (stereo unspecified)
inactive: [1] 31.9% and -20.8% | [2] -10.6% and -23.4% | [3] -3.35% and 16.2% | [4] 14.7% and -52% | [5] 18.7% and 27.4% | [6] -0.1% and -4.95%

Cc1cc(S(=O)(=O)Nc2n[nH]c(N)n2)c(S)cc1Cl
inactive: [1] 11.4% | [2] 7.45% | [3] -6.65% | [4] -4.6% | [5] 1.1% | [6] 12.8%

Cc1cc(C)c([N+](=O)[O-])cc1N
inactive: [1] 20.9% | [2] 15.1% | [3] 26.6% | [4] 13.5% | [5] 22.8% | [6] 19.6%

CCOCc1cccc2ccccc12
inactive: [1] -13.6% | [2] -33.9% | [3] -14.9% | [4] 9% | [5] -6.55% | [6] -23.9%

O=c1[nH]c2ccc(O)cc2o1
inactive: [1] 33.2% | [2] 17.8% | [3] 27.6% | [4] -10.1% | [5] 12.9% | [6] 22.2%

O=c1[nH]cnc2c1ccc1[nH]ncc12
inactive: [1] 9.45% | [2] 0.2% | [3] -3.35% | [4] -42.2% | [5] -1.05% | [6] 5.4%

Nn1nnc2ccccc21
inactive: [1] 26.8% | [2] 24.8% | [3] 16.3% | [4] 33% | [5] 7.1% | [6] 32.1%

c1cnc2c(c1)Oc1nc3ccccc3nc1S2
inactive: [1] 2.25% | [2] 6% | [3] 3.9% | [4] 35.9% | [5] 8.9% | [6] 23.1%

O=C(O)c1ccccc1S(=O)Cc1ccc(Br)cc1 (stereo unspecified)
inactive: [1] -10.6% | [2] -10.6% | [3] -23.1% | [4] -6.1% | [5] -0.3% | [6] 3.5%

NC(=O)Nc1ccccc1-c1ccccc1
inactive: [1] -0.6% | [2] -11.2% | [3] 13.8% | [4] -26.4% | [5] -10.8% | [6] 7.45%

CCOC(=O)CN(c1c(C)cc([N+](=O)[O-])c2ccccc12)S(=O)(=O)c1ccccc1
inactive: [1] 50.1% | [2] 13.8% | [3] 33.8% | [4] 6.65% | [5] 16.9% | [6] 12.2%

CCCCCCCCCCCC(O)C(C)(C)C (stereo unspecified)
inactive: [1] 23.7% | [2] 10.1% | [3] -12.6% | [4] -39.2% | [5] 11.9% | [6] 10.3%

Cc1cc2nc3c(=O)[nH]c(=O)nc-3n(C/C=N/NC(N)=S)c2cc1C
inactive: [1] 5.75% | [2] -7.65% | [3] -5.05% | [4] -45.1% | [5] -12.8% | [6] -2.7%

COC(=O)CSc1cc(Cl)c(C)cc1S(=O)(=O)Nc1n[nH]c(N)n1
inactive: [1] -14.2% | [2] -7.5% | [3] -11% | [4] -6.65% | [5] -9.75% | [6] 10.2%

OCC(O)Cc1ccccc1 (stereo unspecified)
inactive: [1] -7% | [2] -12.8% | [3] 3.2% | [4] -13.1% | [5] -1.8% | [6] 5.05%

O=C1C=C(c2ccccc2)C(c2ccccc2)/C1=N/O (stereo unspecified)
inactive: [1] 11.3% | [2] -12.9% | [3] 2.55% | [4] 13.1% | [5] 11.9% | [6] -9.85%

CCCCCOC1OC(=O)C(Cl)=C1Cl (stereo unspecified)
inactive: [1] 65.3% | [2] 36.7% | [3] 63.2% | [4] 61.7% | [5] 54.8% | [6] 44%

CC(=O)CC(C[N+](=O)[O-])c1ccccc1 (stereo unspecified)
inactive: [1] -4.7% | [2] -0.8% | [3] -4.65% | [4] -28.5% | [5] -21.6% | [6] -6.9%

C1C2OC2CC2OC12 (stereo unspecified)
inactive: [1] -13.4% | [2] -9.35% | [3] -1.2% | [4] 55.8% | [5] -1.05% | [6] -4.25%
